Compound activity as filed in PubChem.
MEKK2 mut-MEK5 = signal of MEK5 binding to mutant human MEKK2 PB1 domain. bead flow cytometry, Alexa488-MEK5 binding to MEKK2 mutant. percent response, % at 10 µM. hit rate 0.35% among 290,000; in the data active = percent response above about 24%, passing the limit was not always enough
MEKK2 WT-MEK5 = raises or lowers MEK5 binding to wildtype human MEKK2 PB1 domain; binding response (% of control), % at 10 µM; AID 1531; hit rate 1.1% among 290,000; Q9Y2U5; bead flow cytometry, Alexa488-MEK5 binding to MEKK2 WT; actives lie on both sides; in the data active = binding response below about 67% or above about 130%
MEKK3 PB1 HTS = raises or lowers MEK5 binding to the human MEKK3 PB1 domain | Q99759 | bead-based flow cytometry, Alexa488-MEK5 binding to MEKK3; actives lie on both sides; 0 = blocked by unlabeled MEK5, 100 = vehicle | binding response (% of control), % at 10 µM | hit rate 1.4% among 290,000;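 active = binding response more than 3 SD above or below the average of its plate-row segment, actives on both sides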;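 also: Alexa488 bead fluorescence after subtracting the streptavidin-only scavenger bead signal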
Target sequence (Q99759 whole entry, looked up, the tested form may be a part): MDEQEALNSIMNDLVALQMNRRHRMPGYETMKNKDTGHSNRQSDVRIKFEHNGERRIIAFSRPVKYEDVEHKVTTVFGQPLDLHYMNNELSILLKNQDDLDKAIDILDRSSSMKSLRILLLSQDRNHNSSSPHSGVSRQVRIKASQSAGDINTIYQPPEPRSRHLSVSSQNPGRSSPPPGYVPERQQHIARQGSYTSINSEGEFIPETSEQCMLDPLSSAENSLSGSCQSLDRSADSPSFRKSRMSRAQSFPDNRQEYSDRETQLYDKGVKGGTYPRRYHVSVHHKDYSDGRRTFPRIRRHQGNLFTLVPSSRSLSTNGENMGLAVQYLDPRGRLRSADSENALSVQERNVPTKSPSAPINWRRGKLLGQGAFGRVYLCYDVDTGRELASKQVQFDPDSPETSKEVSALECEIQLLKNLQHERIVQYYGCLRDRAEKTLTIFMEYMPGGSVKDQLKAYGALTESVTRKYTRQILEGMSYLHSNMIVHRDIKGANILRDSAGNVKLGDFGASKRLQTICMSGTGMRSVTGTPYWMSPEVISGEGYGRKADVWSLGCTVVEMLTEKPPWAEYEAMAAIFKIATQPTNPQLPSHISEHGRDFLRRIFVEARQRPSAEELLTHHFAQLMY
CHT block = inhibits the human high affinity choline transporter. B-score at 10 µM. CHT-expressing cells, membrane potential dye, choline response; hits give low values. hit rate 0.86% among 310,000;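 active = B-score over 3 SD under the library average, and starting fluorescence ratio not unusually high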;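 also: choline stimulus applied at its EC90 after an EC20 pre-addition; B-score computed on integrated fluorescence ratio after choline addition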
CHT PAM = human CHT allosteric activation | hit rate 0.49% among 310,000 | CHT-expressing cells, membrane potential dye, choline EC20; hits give high values; LV-AA mutant CHT in HEK293 cells | Q9GZV3 | B-score at 10 µM;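 active = initial fluorescence not abnormally high and integrated response B-score, plate-corrected, over 3 SD above library mean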
Mot1-301 SUMO = inhibitors of SUMOylation pathway: yeast Mot1-301 growth rescue | hit rate 1% among 320,000 | S. cerevisiae Mot1-301 growth rescue, ATP luminescence, 38.5C; percent above DMSO median, 100 means doubled | AID 2716 | growth rescue, % at 18.8 µM;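 active = every valid replicate shows activation above 250% relative to neutral control wells; inactive = the rest, any valid replicate at or below 250%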;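 also: OY570 slx delta 5 strain wells were the positive control but not used for scaling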
CHT activ conf = confirmation of human choline transporter (CHT) activators; hit rate 91% among 2,500; shares compounds with CHT PAM; CHT-expressing cells, membrane potential dye fluorescence (FDSS); % of choline EC20–EC90 response window; HEK293 expressing CHT LV-AA mutant; choline added at its EC20; activation, % at 10 µM;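 active = primary screen active, with duplicate mean activation above negative control mean plus 3 SD, cut at about 11% in these data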
HEK293 MP dye = counter-screen for CHT activators: effect in parental HEK293 cells; shares compounds with CHT PAM; membrane potential dye fluorescence (FDSS); measured after EC20 choline addition; ratio readout change at 10 µM, hits read low; hit rate 62% among 2,500; AID 623908;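 active = duplicate-averaged ratio beyond 3 SD from buffer wells, up or down, though filed actives are nearly all decreases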
An asterisk follows results filed as active; i = inactive; x = not tested or not shown. The list is not random: actives were taken first. Their share in the collection is about 4.1%.

SMILES	MEKK2 mut-MEK5	MEKK2 WT-MEK5	MEKK3 PB1 HTS	CHT block	CHT PAM	Mot1-301 SUMO	CHT activ conf	HEK293 MP dye
CCOc1ccc(NC(=S)NC(=O)/C=C/c2ccco2)cc1	4.0	97.0	105.0	i	i	-12.5	x	x
CC1CCCCN1CCCNC(=O)c1ccc(Br)cc1 (configuration not stated)	2.0	111.0	101.0	i	i	-9.6	x	x
CCN(CC)CCn1c(NCc2nc3ccccc3n2Cc2ccccc2)nc2ccccc21	15.0	123.0	106.0	i	7.72*	-15.8	43.6*	i
NC1=Nc2cccc3cccc1c23	-13.0	81.0	99.0	i	i	-14.0	44.9*	-65.1*
COc1ccc(Cl)cc1NC(=O)CCS(=O)(=O)c1ccc(C)cc1	-1.0	105.0	102.0	i	i	7.3	x	x
C[n+]1ccc(/C=C/c2cccs2)cc1	-3.0	101.0	100.0	i	i	6.6	61.6*	-41.8*
CC[n+]1c(/C=C/c2ccc(OC(C)=O)c(OC)c2)ccc2ccccc21	5.0	110.0	106.0	i	7.19*	-30.2	45.3*	-73.9*
Cc1ccc(CN2C(=O)C(=O)N(CC(N)=O)C2=O)cc1	1.0	103.0	102.0	i	i	276.2	x	x
CN1CCN(c2nc3c(c(=O)[nH]c(=O)n3C)n2CCSc2nnnn2-c2ccccc2)CC1	-2.0	100.0	99.0	i	8.19*	11.6	58.7*	-67.8*
CCCCNC(=O)N1CCN(c2ccnc3cc(Cl)ccc23)CC1	2.0	106.0	103.0	i	i	14.1	57.9*	-61.5*
CC(=NCCCn1ccnc1)c1c(C)[nH]n(-c2ccc([N+](=O)[O-])cc2)c1=O	-6.0	105.0	112.0	i	7.79*	-6.4	48.8*	-44.5*
COc1ccc2nc(C)cc(N3CCC(C(N)=O)CC3)c2c1	9.0	104.0	105.0	i	7.2*	0.3	61.2*	-76.3*
COc1ccc(N(C)S(=O)(=O)c2cccc(C(=O)NC3CCCC3)c2)cc1	-1.0	99.0	107.0	i	i	-13.7	x	x
CCN1CCN(C(=O)c2cc(-c3cccnc3)nc3ccc(Br)cc23)CC1	3.0	100.0	100.0	i	6.59*	173.1	54.4*	-44.1*
CCOC(=O)c1cnc2c(cnn2C)c1NCCCn1ccnc1	-3.0	91.0	96.0	i	7.19*	-1.0	44.0*	-80.7*
O=C(c1ccc(Cl)nc1)N1CCN(S(=O)(=O)c2ccccc2)CC1	-30.0	78.0	85.0	i	i	-11.6	x	x
CN(C)c1cc(NC(=O)CNC(C)(C)C)c2ccccc2n1	1.0	96.0	91.0	i	i	-16.2	26.4*	-54.9*
CC(=O)c1c(C)nc2sc3c(=N)n(N)cnc3c2c1-c1ccc(Cl)cc1	-6.0	98.0	92.0	i	6.7*	-13.7	49.8*	-39.8*
O=C1CSC(c2ccccn2)N1c1ccc(F)cc1F (configuration not stated)	-1.0	92.0	95.0	i	i	235.6	x	x
CC1CCN(c2nc3c(c(=O)n(C)c(=O)n3C)n2Cc2ccccc2)CC1	6.0	113.0	107.0	i	6.61*	-15.2	7.1	i
CC(C)CC(C)N1CCC(n2nccc2NC(=O)CCc2ccccc2)CC1 (configuration not stated)	3.0	102.0	97.0	i	i	262.8	31.7*	i
CCC(=O)Nc1ccccc1C(=O)OC(c1ccccc1)c1ccccc1	-2.0	100.0	95.0	i	7.34*	11.4	26.9*	i
COc1ccc(NC(=S)NCCSc2ccc(C)cc2)c(OC)c1	2.0	97.0	97.0	i	i	63.2	x	x
CCCn1c(NCc2ccc3c(c2)OCO3)nc2ccccc21	-2.0	102.0	102.0	i	i	-27.9	20.1*	-24.5*
Cc1ccc(N=C(NOCc2ccc(Cl)cc2Cl)c2nonc2N)c(C)c1	-3.0	107.0	103.0	i	8.79*	0.4	28.3*	i
SMILES	MEKK2 mut-MEK5	MEKK2 WT-MEK5	MEKK3 PB1 HTS	CHT block	CHT PAM	Mot1-301 SUMO	CHT activ conf	HEK293 MP dye
CC1CCC(NC(=O)CSc2nnnn2C)CC1 (configuration not stated)	x	x	x	x	x	-18.0	x	x
CCCn1c(C(O)c2ccc3c(c2)OCO3)nc2ccccc21 (configuration not stated)	4.0	102.0	107.0	i	i	42.8	x	x
Cc1cc(OCC(=O)NCCN2CCOCC2)c2c(C)c(C)c(=O)oc2c1	0.0	99.0	100.0	i	i	-11.9	56.4*	-54.3*
Cc1ccc(S(=O)(=O)N2CCC(C(N)=O)CC2)cc1[N+](=O)[O-]	1.0	101.0	96.0	i	i	-12.6	x	x
Cc1ccc(CSCc2nc3ccccc3[nH]2)cc1	1.0	97.0	102.0	x	x	x	x	x
CCSC1=NCCN1S(=O)(=O)c1ccc(Cl)cc1	-12.0	100.0	109.0	i	i	12.8	x	x
Cc1nc2scc(-c3cccs3)c2c(=O)[nH]1	-3.0	97.0	95.0	i	i	4.8	x	x
Cc1cc(NCCCO)n2nc(-c3cccs3)cc2n1	-3.0	96.0	100.0	i	8.07*	239.4	61.8*	-55.6*
CCOc1cc(/C=C/c2cccc[n+]2C)ccc1O	4.0	106.0	102.0	i	6.92*	-7.0	48.4*	-31.4*
O=C(Nc1ccc2ccccc2c1)C(c1ccccc1)C1CCCC1 (configuration not stated)	19.0	131.0	98.0	i	i	-13.6	23.9*	i
Cc1sc2ncnc(NCCCn3ccnc3)c2c1C	5.0	112.0	107.0	i	i	-0.4	48.4*	-50.6*
COc1cccc(COCC(O)CN2CCC(C(N)=O)CC2)c1 (configuration not stated)	2.0	99.0	101.0	i	i	12.3	x	x
O=C(Cc1c(F)cccc1Cl)c1ccc(O)cc1O	0.0	96.0	98.0	i	i	5.7	x	x
CCCCn1c(N)c(-c2nc3ccccc3s2)c2c([N+](=O)[O-])nn(CC)c(=O)c21	13.0	113.0	102.0	i	i	-12.0	x	x
COc1cc2c(cc1OC)-c1cc3ccc(OC)c(OC)c3c[n+]1CC2	x	x	x	i	i	-19.5	35.8*	-24.3*
